Source: PubChem (National Center for Advancing Translational Sciences (NCATS))
GLP-1R inv ag: inverse agonists of human GLP-1 receptor; HEK293 GLP-1R CRE-luciferase, luminescence, 24 h; GLP-1R form is constitutively active; P43220; 410,000 compounds, 1.6% hits; AID 624417; Potency, µM (series often up to 38.3 µM), usual class: inhibitors; further: nearly all actives have a fitted effect of over 55% in size
Target sequence (P43220 whole entry, looked up): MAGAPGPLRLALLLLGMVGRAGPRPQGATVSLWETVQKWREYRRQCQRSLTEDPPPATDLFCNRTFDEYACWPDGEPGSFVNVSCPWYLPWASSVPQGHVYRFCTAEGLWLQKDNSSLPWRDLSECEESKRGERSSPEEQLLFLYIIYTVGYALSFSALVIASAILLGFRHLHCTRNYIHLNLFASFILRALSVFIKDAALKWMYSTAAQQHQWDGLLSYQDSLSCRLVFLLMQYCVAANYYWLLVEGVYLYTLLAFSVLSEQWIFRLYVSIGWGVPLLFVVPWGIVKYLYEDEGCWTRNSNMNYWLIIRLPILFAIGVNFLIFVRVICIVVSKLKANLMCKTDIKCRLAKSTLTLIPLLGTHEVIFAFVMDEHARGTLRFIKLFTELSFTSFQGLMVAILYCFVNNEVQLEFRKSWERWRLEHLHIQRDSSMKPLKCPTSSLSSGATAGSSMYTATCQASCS
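Cells are plated, allowed 12 hours at 37 deg C, then treated with compounds for 24 hr before luciferase detection reagent is added and luminescence is read after 12 min at room temperature. The HEK293 line carries constitutively active GLP-1R with a cAMP-responsive reporter.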
PTHR1 agonist: activates the human parathyroid hormone receptor PTHR1. Q03431. HEK293 GP2 PTHR1 cells, GloSensor cAMP luminescence, 1 h. Potency, µM (titrated, usually from 115 µM), hits mostly activators. 410,000 compounds, 0.075% hits. AID 743266; further: nearly all actives have a fitted effect of over 55% in size
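HEK-293-derived GP2 cells expressing PTHR1 and a GloSensor cAMP reporter, 3,000/well, plated overnight, given luciferin plus IBMX (each 0.5 mM as added) for 1 h at 37 °C, then compound for 1 h at 37 °C. Luminescence was read after 15 min at room temperature.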
12-LOX inh: ALOX12 (human) lipoxygenase inhibition. Potency, µM (doses to about 108 µM), most hits filed as inhibitors. P18054. AID 1671190. 580,000 compounds, 1.1% hits. purified 12hLO, xylenol orange hydroperoxide absorbance
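Hydroperoxide product was detected by ferrous iron/xylenol orange as the 573 to 405 nm absorbance ratio. Arachidonic acid at 40 uM (final) was turned over for 30 min at room temperature by 150 nM human 12hLO, pH 7.0 Hepes buffer, after 15 min compound preincubation.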
GLS inh: glutaminase GLS (human) inhibition. GLS enzymatic activity, qHTS titration. Potency, µM (titrated, usually from 45.5 µM), hits mostly inhibitors. AID 624170. 410,000 compounds, 0.21% hits. O94925
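Compounds were pin-transferred onto hKGA, after which L-glutamine (1 mM solution) and a detection mix of glutamate oxidase, HRP and Amplex Red were added. Initial and 30 min RT fluorescence reads were collected.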
GLP-1R agonist: activates the human GLP-1 receptor | HEK293 GLP-1R CRE-luciferase, luminescence, 4-6 h; cells express a hypersensitive GLP-1R form | Potency, µM (doses to about 45.6 µM), usual class: activators | 380,000 compounds, 0.007% hits
GRP78 ERSR act: inducers of ER stress response in human glioma cells. Potency, µM, usual class: activators. 420,000 compounds, 0.02% hits. U87-MG GRP78 promoter luciferase reporter, 16 h; further: series mostly up to about 76 µM; nearly all actives have a fitted effect of over 35% in size
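Stably transfected U87-MG human glioma cells carrying a GRP78-based luminescent sensor were seeded at 1000 cells/well, pin-dosed with compounds and incubated 16 h. Luciferase reagent was then added, and end-point luminescence was read after 10 min at room temperature.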
Hits are given with their value; - = inactive; ? = inconclusive; . = no result shown; [ ] = another dose, or the depositor's remark. In the library only some 2.3% were active in any assay of this set; here they are far more common. The call rests on the fitted dose curve; in most records, active means well fitted curve in the direction sought with a large enough effect; inconclusive means small, poorly fitted or top-dose-only effect, or another doubt; inactive means no such curve, though single readings can be large; an effect the other way counts as inactive or inconclusive.

SMILES	GLP-1R inv ag	PTHR1 agonist	12-LOX inh	GLS inh	GLP-1R agonist	GRP78 ERSR act
Cc1ccc(NC(=O)NC2CCCc3ccccc32)cc1 (configuration not stated)	?	-	-	-	-	-
CN(C)c1ccc(C(=O)N2CCC3(CC2)NC(=O)N(c2ccccc2)N3)cc1	.	.	2.82µM	.	.	.
CC(C(=O)N(C)Cc1ccccc1)S(=O)(=O)Cc1cccc(Cl)c1 (configuration not stated)	.	.	-	.	.	.
O=C(CCNc1nc(Cl)nc2nc[nH]c12)NCCc1c[nH]c2ccccc12	.	.	-	.	.	.
O=C1c2ccsc2SCCN1Cc1cccc(Cl)c1	13µM	-	-	-	-	-
O=C(Nc1nn[nH]n1)c1ccc(S(=O)(=O)N2CCCCC2)cc1	-	-	-	-	-	-
COc1cc(N(C)C)ccc1C=c1c2ccccc2n2c1cc(-c1ccccc1)[n+]2C	8.91µM	-	?	?	-	-
CC1=NN(c2ccc(Cl)c(C(=O)O)c2)C(=O)C1	-	-	-	13µM	-	-
Cn1nc(C(F)(F)F)c(C(=O)Nc2ccc(F)cc2F)c1Sc1cccc(Cl)c1	13µM	-	-	-	-	-
CCS(=O)(=O)c1ccc2oc(Nc3ccc(C(C)C)cc3)nc2c1	?	-	7.1µM	-	-	-
O=C(COc1ccc(Cl)cc1)N(Cc1ccccc1)c1ccccn1	?	-	-	-	-	-
COc1cc(OC)cc(C(=O)N(C)CCCNC(=O)c2nc3ccccc3c(=O)[nH]2)c1	.	.	-	.	.	.
O=C(Cc1cccs1)Nc1cccc2c1CCCC2	.	.	-	.	.	.
Cc1ccc(-c2c(C(=O)N/N=C/c3c[nH]c4ccccc34)nnn2-c2nonc2N)cc1	3.2µM	-	-	-	-	-
Cc1cc(SCC(=O)O)nc2ccccc12	-	-	-	-	-	-
O=C1Cc2cc(-c3csc(NC4CCCCC4)n3)cc3c2N1CCC3	.	.	11.2µM	.	.	.
O=C(O)c1cccc(N2C(=O)CSC2c2ccccc2)c1 (configuration not stated)	-	-	-	-	-	-
OCC1(Cc2ccccc2)CCN(Cc2cnc(-c3cccc4ccccc34)nc2)CC1	8.9µM	-	-	-	-	-
COc1ccccc1C(=O)OCC(=O)NC12CC3CC(CC(C3)C1)C2	10µM	-	-	-	-	-
N#CC(=Cc1ccc(O)c(O)c1)C(=O)NCc1ccccc1	.	.	-	.	.	-
Cc1ccccc1NCC(=O)N=Nc1c(O)[nH]c2ccc([N+](=O)[O-])cc12	-	-	-	-	-	-
O=C(Nc1ccc(F)cc1)Nc1ccc(N2CCCC2)c(S(=O)(=O)Nc2ccccc2Cl)c1	?	-	-	-	-	-
CN(C)c1nccc(N(Cc2ccccc2)Cc2ccccc2)c1C#N	11.2µM	-	3.16µM	-	-	-
CC(C)(Cc1ccc(O)cc1)NC(=O)SCc1ccccc1	13µM	-	-	-	-	-
CC(C(=O)NCc1ccc2c(c1)OCO2)n1nc(-c2ccccc2)c2ccccc21 (configuration not stated)	.	.	-	.	.	.
SMILES	GLP-1R inv ag	PTHR1 agonist	12-LOX inh	GLS inh	GLP-1R agonist	GRP78 ERSR act
Cc1nnc(SC(C)C(=O)Nc2ccc(Cl)cn2)n1Cc1ccccc1 (configuration not stated)	-	-	-	-	-	-
Cc1ccc(C(NC(=O)c2ccccc2)c2cccnc2)cc1C (configuration not stated)	.	.	-	.	.	.
CCCCc1ccc(NC(=O)Nc2cccnc2)cc1	7.1µM	-	-	-	-	-
Cc1ccc(CN2C(=O)CSC2c2ccccc2F)cc1 (configuration not stated)	10µM	-	-	-	-	-
CC1CN(Cc2ccc(Cl)cc2Cl)CC(C)O1 (configuration not stated)	-	-	0.63µM	-	-	-
O=C(CCCc1ccccc1)Nc1cccc(C(=O)O)c1	2µM	-	-	-	-	-
CCN(CC)C(=O)CC(c1cc(OC)c(OC)c(OC)c1)c1c(OC)cc(OC)c2c(-c3ccccc3)cc(=O)oc12 (configuration not stated)	-	-	40µM	11µM	-	-
CCOC(=O)C1=C(CN2CCCCC2)NC(=O)NC1c1ccc(OC)cc1 (configuration not stated)	-	-	45µM	-	.	-
O=C(NNC(=O)C1CCN(Cc2ccc(F)cc2Cl)CC1)Nc1ccc([N+](=O)[O-])cc1	3.98µM	-	-	-	-	-
Cc1ccc2c(n1)N(C)[C@H](CO)CCN(Cc1ccc(C(C)C)cc1)C2	.	.	-	.	.	.
Cc1ccc(C(O)(C(=O)NNc2ccccn2)c2ccc(C)cc2)cc1	-	-	-	13µM	-	-
Cc1cc(C)n(-c2nc(NCCCO)c3c4c(sc3n2)CCCC4)n1	?	-	.	-	-	-
COc1cc(OC)c(C(=O)OCC(=O)Nc2ccccc2C(C)=O)cc1OC	.	.	-	.	.	.
CC1(C)CN(c2ccccc2)N(C(=O)c2ccc(C#N)cc2)C1=O	3.16µM	-	-	-	-	-
CCC(=O)Nc1ccc2nc(SCc3ccc(F)cc3)sc2c1	.	.	14µM	.	.	.
COC(=O)[C@@]12C[C@@H](CC(=O)NCc3ccccc3)C(=O)N(Cc3ccco3)C1=CCC(C)(C)C2	-	-	-	.	.	.
COc1cccc2c(N/N=C/c3ccc(O)c(O)c3)cc(C)nc12	-	-	20µM	?	-	-
O=C1CC(SC(=Nc2ccccc2)Nc2ccccc2)C(=O)N1c1cccc(Cl)c1 (configuration not stated)	5µM	-	-	-	-	-
Cc1ccc(S(=O)(=O)Nc2ccc(C(=O)N3CCCC3)cc2)cc1	-	-	-	-	-	-
COc1cccc(NC(=O)CN(C)CC(=O)Nc2cccc(C(F)(F)F)c2)c1	7.1µM	-	-	-	-	-
Cc1cc(SCC(=O)NC(=O)NCc2ccco2)nc2ccccc12	-	-	-	-	-	-
N#CC(C#N)=C1C=CC=CN1/C(=C\c1ccco1)C(=O)c1ccc(Cl)cc1	5.6µM	-	?	-	-	-
C#Cc1ccc(NC(=O)C2(C)CCN2C(=O)c2ccccc2CCc2ccccc2)cc1 (configuration not stated)	?	-	-	-	-	-
O=C1N/C(=N/S(=O)(=O)c2ccccc2)S/C1=C/c1cccnc1	-	-	?	-	-	-
OC(c1ccccc1)(c1ccccc1)C1CCN(Cc2cccc(OCc3ccccc3)c2)CC1	.	.	-	.	.	.
O=C1S/C(=C\c2ccc(N3CCOCC3)o2)C(=O)N1c1ccccc1	-	-	?	?	-	-
